For 1 sequence, binding signal results are on record in paper PMC7862700, “An all-to-all approach to the identification of sequence-specific readers for epigenetic DNA modifications on cytosine”.

Common to all, as to test: DAPPL (digital affinity profiling via proximity ligation, sequencing); 10 mM Tris-HCl pH 7.5, 50 mM NaCl, 1 mM DTT, 4% glycerol, room temperature, 30 min; GST-TFs on glutathione beads, 16-mer random dsDNA library, 0.1% formaldehyde crosslink after washing; high values mean tight binding
What all share (details): protein: recombinant; tags: N-terminal GST; dsDNA, one strand shown

For one experiment, the target named is T1, FLI1 (Homo sapiens, UniProt Q01543 1-452).
T1 sequence: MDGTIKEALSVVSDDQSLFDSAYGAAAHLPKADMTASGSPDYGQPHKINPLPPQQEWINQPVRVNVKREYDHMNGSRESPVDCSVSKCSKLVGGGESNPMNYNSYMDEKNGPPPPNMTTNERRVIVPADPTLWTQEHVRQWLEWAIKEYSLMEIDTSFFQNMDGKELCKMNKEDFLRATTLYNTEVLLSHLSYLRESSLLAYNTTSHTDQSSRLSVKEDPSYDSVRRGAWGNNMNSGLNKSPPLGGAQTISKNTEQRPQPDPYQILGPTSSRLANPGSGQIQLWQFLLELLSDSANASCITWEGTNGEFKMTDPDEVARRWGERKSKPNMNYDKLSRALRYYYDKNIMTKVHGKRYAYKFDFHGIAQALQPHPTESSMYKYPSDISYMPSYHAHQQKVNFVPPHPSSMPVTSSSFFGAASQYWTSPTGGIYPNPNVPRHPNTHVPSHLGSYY
In short, it runs like this: (§1)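 After expression in yeast as GST fusions, human transcription factors were bound to glutathione beads, DNA-barcoded and mixed with a tag-only sample. The pools were incubated with 200 nmole of a 16-mer random double-stranded DNA library in Tris/NaCl/DTT/glycerol buffer (30 min, room temperature), washed and crosslinked with 0.1% formaldehyde. Proximity ligation with BsaI/T4 ligase ran for 1 h at 37 °C, before PCR amplification and sequencing on an Illumina NextSeq500. Binding signal is a hexamer's read frequency for a factor divided by its frequency for the tag-only sample.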

The next experiment concerns the target T2, ELK1 (Homo sapiens, UniProt P19419 1-428).
T2 sequence: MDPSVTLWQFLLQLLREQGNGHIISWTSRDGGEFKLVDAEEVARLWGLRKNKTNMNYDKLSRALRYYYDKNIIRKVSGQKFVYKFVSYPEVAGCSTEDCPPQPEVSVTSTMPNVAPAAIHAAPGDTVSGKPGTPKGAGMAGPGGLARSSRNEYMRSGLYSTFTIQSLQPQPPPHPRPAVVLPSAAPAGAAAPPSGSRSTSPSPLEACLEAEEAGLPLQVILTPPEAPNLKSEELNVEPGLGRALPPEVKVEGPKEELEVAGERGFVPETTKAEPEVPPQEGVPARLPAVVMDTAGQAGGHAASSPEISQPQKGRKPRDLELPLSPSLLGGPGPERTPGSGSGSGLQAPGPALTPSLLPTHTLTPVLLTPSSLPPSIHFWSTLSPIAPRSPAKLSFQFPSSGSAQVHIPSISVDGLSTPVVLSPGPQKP
In a few lines:
as §1

The next experiment has as its target T3, GABPA (Homo sapiens, UniProt Q06546 1-454).
T3 sequence: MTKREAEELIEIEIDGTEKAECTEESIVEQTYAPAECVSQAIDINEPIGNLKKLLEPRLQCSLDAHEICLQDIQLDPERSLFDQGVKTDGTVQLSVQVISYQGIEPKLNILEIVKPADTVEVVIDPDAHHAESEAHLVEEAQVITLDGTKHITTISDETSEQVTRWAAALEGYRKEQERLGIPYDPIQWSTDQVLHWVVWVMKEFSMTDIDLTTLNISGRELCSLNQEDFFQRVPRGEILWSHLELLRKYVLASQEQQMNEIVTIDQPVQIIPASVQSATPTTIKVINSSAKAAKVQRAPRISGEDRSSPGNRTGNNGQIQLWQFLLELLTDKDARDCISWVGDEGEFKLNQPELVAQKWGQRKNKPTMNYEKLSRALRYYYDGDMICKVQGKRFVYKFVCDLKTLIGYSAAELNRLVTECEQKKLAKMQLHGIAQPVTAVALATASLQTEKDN
In a few lines: as §1

The target in another experiment is T4, ERG (Homo sapiens, UniProt P11308 1-479).
T4 sequence: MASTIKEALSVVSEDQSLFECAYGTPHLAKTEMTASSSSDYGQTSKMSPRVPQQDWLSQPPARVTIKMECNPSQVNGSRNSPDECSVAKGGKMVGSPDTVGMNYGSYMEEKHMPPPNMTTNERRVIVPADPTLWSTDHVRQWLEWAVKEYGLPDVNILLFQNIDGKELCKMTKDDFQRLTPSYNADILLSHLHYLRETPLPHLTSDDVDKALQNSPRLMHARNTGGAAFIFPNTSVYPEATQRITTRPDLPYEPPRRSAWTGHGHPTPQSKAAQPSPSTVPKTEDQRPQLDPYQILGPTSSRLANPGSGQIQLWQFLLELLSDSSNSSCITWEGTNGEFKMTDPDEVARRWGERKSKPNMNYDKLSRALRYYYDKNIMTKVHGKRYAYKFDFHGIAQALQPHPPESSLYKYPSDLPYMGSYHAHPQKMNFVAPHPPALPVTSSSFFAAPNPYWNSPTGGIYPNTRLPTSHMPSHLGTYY
In a few lines: as §1

Another experiment addresses ELF1 (Homo sapiens, UniProt P32519 1-619). In a few lines: as §1
A further experiment addresses T5, EHF (Homo sapiens, UniProt Q9NZC4 1-300).
T5 sequence: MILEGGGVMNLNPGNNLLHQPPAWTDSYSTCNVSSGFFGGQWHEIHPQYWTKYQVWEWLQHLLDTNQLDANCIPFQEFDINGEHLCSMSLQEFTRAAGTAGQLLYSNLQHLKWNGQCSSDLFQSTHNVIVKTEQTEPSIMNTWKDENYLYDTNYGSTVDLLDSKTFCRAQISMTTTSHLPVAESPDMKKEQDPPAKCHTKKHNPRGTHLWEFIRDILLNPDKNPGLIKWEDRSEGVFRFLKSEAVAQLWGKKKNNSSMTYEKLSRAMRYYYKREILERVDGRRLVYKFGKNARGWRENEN
In short, it runs like this: as §1

The target in the next experiment is SPI1 (Homo sapiens, UniProt P17947 1-270). In short, it runs like this: as §1
A further experiment concerns the target SPIB (Homo sapiens, UniProt Q01892 1-262). In short, it runs like this:
as §1

A further experiment concerns the target T6, ELK3 (Homo sapiens, UniProt P41970 1-407).
T6 sequence: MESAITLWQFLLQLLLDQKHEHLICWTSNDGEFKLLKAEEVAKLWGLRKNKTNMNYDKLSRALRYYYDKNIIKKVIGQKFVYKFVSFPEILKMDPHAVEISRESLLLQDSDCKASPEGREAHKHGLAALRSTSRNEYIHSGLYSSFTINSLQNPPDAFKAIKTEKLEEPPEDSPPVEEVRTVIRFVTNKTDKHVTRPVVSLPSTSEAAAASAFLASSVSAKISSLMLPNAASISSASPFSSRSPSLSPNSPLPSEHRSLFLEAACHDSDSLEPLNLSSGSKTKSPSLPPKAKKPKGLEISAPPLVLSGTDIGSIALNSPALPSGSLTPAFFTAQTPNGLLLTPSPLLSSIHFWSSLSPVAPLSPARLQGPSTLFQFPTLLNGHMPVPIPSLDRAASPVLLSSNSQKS
In short, it runs like this: as §1

The target of the next experiment is T7, FEV (Homo sapiens, UniProt Q99581 1-238).
T7 sequence: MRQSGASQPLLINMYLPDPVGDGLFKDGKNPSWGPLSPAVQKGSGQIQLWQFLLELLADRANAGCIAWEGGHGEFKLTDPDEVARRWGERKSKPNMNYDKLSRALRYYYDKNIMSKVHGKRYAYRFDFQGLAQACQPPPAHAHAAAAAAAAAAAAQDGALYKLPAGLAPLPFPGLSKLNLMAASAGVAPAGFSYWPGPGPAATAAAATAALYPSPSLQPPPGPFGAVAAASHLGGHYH
In short, it runs like this:
as §1

Another experiment has as its target ETV5 (Homo sapiens, UniProt P41161 1-510). In short, it runs like this:
as §1

A further experiment deals with T8, SPIC (Homo sapiens, UniProt Q8N5J4 1-248).
T8 sequence: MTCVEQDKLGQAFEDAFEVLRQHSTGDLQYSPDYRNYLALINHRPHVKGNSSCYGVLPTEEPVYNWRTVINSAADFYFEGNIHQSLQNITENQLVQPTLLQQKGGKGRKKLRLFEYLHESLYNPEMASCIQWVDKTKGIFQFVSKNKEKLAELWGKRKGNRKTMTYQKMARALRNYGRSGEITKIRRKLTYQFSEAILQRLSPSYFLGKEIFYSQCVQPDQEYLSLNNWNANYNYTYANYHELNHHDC
In a few lines:
as §1

The next experiment deals with ELF4 (Homo sapiens, UniProt Q99607 1-663). In a few lines: as §1
The target of a further experiment is ETV1 (Homo sapiens, UniProt P50549 1-477). In short, it runs like this: as §1
For a further experiment, the target named is T9, ERF (Homo sapiens, UniProt P50548 1-548).
T9 sequence: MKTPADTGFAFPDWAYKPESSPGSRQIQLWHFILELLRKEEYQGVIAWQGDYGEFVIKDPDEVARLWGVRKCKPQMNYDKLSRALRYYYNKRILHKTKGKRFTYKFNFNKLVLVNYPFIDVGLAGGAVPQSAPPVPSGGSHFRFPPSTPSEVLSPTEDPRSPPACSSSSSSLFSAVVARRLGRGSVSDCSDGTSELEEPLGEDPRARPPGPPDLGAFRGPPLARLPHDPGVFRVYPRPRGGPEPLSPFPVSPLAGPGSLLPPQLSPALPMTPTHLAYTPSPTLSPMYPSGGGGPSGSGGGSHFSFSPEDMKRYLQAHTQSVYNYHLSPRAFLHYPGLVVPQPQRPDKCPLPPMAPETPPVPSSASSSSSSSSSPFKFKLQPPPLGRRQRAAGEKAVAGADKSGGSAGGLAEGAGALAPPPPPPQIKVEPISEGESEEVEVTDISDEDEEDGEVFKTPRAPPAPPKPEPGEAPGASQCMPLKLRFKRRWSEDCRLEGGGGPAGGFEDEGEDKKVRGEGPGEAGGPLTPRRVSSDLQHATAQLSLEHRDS
In short, it runs like this: as §1

The next experiment concerns the target T10, ETV3L (Homo sapiens, UniProt Q6ZN32 1-361).
T10 sequence: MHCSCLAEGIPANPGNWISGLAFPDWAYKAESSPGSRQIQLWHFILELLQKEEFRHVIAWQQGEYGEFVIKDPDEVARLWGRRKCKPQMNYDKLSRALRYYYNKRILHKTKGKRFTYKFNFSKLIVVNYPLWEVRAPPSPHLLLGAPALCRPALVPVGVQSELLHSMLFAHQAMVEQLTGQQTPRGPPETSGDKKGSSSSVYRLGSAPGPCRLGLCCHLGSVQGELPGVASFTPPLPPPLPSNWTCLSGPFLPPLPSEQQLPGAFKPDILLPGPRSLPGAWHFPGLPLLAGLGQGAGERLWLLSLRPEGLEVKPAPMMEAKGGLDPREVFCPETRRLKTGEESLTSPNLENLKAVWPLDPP
In a few lines: as §1

In the next experiment the target is T11, ETS2 (Homo sapiens, UniProt P15036 1-469).
T11 sequence: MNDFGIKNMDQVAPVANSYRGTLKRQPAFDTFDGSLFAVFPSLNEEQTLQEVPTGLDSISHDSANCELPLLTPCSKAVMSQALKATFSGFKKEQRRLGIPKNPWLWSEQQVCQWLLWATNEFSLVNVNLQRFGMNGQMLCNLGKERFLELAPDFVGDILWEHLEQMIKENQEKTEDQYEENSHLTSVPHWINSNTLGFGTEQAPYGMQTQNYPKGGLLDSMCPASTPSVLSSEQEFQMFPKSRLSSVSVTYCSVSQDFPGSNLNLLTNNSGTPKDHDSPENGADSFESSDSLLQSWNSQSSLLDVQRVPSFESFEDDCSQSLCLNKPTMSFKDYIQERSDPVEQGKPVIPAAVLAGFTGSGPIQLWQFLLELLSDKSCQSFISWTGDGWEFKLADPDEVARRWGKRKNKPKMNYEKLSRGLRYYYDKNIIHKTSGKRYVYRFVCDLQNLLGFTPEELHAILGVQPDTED
In a few lines:
as §1

The next experiment deals with T12, ELF5 (Homo sapiens, UniProt Q9UKW6-2 1-255).
T12 sequence: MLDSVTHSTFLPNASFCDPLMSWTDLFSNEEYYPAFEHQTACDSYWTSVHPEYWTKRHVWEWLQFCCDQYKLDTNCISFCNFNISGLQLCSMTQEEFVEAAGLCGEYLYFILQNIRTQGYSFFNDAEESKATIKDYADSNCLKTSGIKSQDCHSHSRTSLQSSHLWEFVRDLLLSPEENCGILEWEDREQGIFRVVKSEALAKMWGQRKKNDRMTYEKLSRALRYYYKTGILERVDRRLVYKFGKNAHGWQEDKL
In short, it runs like this:
as §1

The target of another experiment is T13, ETV3 (Homo sapiens, UniProt P41162-2 1-143).
T13 sequence: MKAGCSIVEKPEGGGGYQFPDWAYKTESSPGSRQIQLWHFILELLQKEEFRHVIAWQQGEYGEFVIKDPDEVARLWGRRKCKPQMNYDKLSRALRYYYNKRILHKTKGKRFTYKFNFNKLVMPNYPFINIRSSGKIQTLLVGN
In short, it runs like this: as §1

For another experiment, the target named is ETV6 (Homo sapiens, UniProt P41212 1-452). In short, it runs like this:
as §1

Chain of ELF1 (P32519 whole entry): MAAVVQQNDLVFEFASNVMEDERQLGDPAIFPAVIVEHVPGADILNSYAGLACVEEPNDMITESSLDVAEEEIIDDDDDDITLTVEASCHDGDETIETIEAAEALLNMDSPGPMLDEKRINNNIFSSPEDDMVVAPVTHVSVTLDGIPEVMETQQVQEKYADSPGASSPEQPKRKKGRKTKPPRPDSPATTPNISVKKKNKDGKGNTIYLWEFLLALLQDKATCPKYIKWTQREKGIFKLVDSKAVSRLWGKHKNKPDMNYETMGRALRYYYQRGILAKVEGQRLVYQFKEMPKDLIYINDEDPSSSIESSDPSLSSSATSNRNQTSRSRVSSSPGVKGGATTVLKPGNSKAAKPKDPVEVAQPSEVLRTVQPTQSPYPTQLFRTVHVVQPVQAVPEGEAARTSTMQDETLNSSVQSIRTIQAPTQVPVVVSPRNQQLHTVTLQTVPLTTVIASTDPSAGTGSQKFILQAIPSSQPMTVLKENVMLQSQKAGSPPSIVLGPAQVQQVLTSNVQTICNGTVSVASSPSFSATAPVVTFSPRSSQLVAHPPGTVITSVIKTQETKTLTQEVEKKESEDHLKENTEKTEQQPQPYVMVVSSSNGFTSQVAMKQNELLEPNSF
Chain of ELF4 (Q99607 whole entry): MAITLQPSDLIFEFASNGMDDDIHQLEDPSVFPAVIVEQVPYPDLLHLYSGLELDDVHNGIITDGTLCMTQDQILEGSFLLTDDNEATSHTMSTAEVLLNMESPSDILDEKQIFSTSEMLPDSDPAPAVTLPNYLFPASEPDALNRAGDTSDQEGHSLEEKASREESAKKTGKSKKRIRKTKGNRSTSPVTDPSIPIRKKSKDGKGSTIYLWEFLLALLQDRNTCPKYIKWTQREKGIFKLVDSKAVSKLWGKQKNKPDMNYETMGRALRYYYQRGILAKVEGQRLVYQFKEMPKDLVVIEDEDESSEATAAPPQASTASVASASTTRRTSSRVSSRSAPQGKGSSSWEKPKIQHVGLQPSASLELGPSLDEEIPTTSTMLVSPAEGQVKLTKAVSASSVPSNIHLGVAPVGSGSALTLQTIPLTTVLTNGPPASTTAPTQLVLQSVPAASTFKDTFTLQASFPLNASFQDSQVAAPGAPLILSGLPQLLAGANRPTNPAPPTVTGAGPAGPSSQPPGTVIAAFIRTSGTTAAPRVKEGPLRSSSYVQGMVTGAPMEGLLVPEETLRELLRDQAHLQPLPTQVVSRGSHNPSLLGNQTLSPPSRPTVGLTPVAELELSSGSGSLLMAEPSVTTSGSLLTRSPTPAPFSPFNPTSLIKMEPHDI
Chain of SPIB (Q01892 whole entry): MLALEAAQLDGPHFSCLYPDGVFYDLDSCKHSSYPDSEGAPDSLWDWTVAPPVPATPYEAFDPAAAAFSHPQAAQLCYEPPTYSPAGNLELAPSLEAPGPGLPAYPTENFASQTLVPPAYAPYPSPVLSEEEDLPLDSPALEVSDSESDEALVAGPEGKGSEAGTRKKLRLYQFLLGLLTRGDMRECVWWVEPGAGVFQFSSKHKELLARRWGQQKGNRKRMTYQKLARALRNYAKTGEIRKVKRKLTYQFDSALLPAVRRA
Chain of ETV1 (P50549 whole entry): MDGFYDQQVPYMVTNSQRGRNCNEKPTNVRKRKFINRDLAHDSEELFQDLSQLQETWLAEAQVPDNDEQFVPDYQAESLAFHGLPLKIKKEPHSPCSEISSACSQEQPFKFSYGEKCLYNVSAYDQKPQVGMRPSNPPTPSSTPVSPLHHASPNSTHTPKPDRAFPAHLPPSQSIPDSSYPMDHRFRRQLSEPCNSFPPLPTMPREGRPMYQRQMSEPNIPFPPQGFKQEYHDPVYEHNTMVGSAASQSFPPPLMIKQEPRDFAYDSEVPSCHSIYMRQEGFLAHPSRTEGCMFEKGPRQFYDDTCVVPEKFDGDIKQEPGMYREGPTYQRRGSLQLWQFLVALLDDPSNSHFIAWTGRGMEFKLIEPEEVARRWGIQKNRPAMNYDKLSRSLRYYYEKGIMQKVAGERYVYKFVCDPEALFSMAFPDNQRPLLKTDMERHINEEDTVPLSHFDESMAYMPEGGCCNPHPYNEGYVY
Chain of ETV5 (P41161 whole entry): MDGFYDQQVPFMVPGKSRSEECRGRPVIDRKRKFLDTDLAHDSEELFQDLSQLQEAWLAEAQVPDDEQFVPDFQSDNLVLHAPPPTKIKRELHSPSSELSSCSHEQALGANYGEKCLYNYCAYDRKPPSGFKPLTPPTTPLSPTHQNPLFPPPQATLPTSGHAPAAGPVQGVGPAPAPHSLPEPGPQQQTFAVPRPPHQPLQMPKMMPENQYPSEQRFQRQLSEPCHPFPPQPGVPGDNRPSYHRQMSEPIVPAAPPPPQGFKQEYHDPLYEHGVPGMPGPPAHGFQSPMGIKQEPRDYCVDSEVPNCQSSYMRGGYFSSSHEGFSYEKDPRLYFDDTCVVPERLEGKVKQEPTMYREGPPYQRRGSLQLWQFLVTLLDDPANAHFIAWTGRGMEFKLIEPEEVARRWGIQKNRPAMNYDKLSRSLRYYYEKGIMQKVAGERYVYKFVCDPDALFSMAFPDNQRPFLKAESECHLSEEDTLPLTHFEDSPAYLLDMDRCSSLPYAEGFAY
Chain of ETV6 (P41212 whole entry): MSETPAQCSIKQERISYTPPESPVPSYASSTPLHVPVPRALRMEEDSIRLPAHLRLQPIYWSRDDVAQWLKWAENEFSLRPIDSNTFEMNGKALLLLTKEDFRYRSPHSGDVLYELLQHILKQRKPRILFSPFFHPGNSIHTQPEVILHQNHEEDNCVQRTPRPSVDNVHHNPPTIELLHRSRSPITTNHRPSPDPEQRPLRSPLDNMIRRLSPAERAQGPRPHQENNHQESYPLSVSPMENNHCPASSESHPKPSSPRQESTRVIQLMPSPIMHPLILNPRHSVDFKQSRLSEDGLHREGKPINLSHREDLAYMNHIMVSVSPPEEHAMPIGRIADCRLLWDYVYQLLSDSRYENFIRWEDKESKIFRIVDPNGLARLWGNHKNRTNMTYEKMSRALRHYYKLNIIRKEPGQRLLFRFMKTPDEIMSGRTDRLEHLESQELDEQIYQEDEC

With GAAGTC, the binding signal with FLI1 is 1.15 fold enrichment (6-mer frequency, TF over GST control); in the experiment with ELK1, 1.2 fold enrichment (6-mer frequency, TF over GST control); with GABPA, 1.04 fold enrichment (6-mer frequency, TF over GST control); with ERG, 1.33 fold enrichment (6-mer frequency, TF over GST control); with ELF1 it was 1.1 fold enrichment (6-mer frequency, TF over GST control); with EHF, 1.13 fold enrichment (6-mer frequency, TF over GST control). Further, the binding signal with SPI1 was 1.51 fold enrichment (6-mer frequency, TF over GST control); with SPIB it was 1.22 fold enrichment (6-mer frequency, TF over GST control); with ELK3, 1.19 fold enrichment (6-mer frequency, TF over GST control); in the experiment with FEV it was 1.22 fold enrichment (6-mer frequency, TF over GST control); with ETV5, 1.17 fold enrichment (6-mer frequency, TF over GST control); with SPIC, 1.23 fold enrichment (6-mer frequency, TF over GST control). Moreover, the binding signal in the experiment with ELF4 was 1.08 fold enrichment (6-mer frequency, TF over GST control); with ETV1, 1.22 fold enrichment (6-mer frequency, TF over GST control); with ERF, 1.11 fold enrichment (6-mer frequency, TF over GST control); in the experiment with ETV3L it was 1.14 fold enrichment (6-mer frequency, TF over GST control); with ETS2, 1.19 fold enrichment (6-mer frequency, TF over GST control); with ELF5 it was 1.26 fold enrichment (6-mer frequency, TF over GST control). Besides, the binding signal in the experiment with ETV3 is 1.21 fold enrichment (6-mer frequency, TF over GST control); in the experiment with ETV6, 1.22 fold enrichment (6-mer frequency, TF over GST control).
